Data on 20 molecules can be found in the supplement of paper PMC12297408.

The subject of one assay is Plasmodium falciparum NF54/iGP1_RE9H ulg8 stage V gametocytes. Kind of assay: gametocyte viability (luciferase signal relative to DMSO control) (% of DMSO control); higher = less gametocytocidal activity, active = 50 or less. The settings on record: concentration: 1 µM; exposure time: 72 h. As for the experimental part:
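Synchronous P. falciparum NF54/iGP1_RE9H ulg8 mature stage V gametocytes (day 12) were exposed to Cayman Epigenetics Screening Library compounds at 10 µM or 1 µM for 72 h at 37 °C. Viability was read as RE9H luciferase bioluminescence, normalised to DMSO plate controls (100%); 50 µM methylene blue was the positive control.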
In the case of `COc1ccc(CCc2nc3cc(-c4c(C)noc4C)ccc3n2C[C@H](C)N2CCOCC2)cc1Cl`, the gametocyte viability is 78.4 (inactive).

Turning to `O=C(O)CNC(=O)C(=O)O` [N-Oxalylglycine], the gametocyte viability is 87.3 (inactive).

`CN(C)CCCNC(=O)c1ccc(-c2cc(O)c3ncccc3c2)cc1`: the gametocyte viability was 85.2 (inactive).

Regarding `CC[C@@H]1C(=O)N(C)c2cnc(Nc3ccc(C(=O)NC4CCN(C)CC4)cc3OC)nc2N1C1CCCC1`, the gametocyte viability is 78.1 (inactive).

Take `O=C1C(=Cc2cccnc2)C(=O)c2ccccc21`: the gametocyte viability is 79.2 (inactive).

In the case of `Nc1c(S(=O)(=O)c2ccccc2)c2nc3ccccc3nc2n1-c1ccc(F)cc1`, the gametocyte viability is 66.8 (inactive).

For the molecule `COc1cc(Br)c(Nc2nc(-c3c(C)nc4ncccn34)cs2)c(Br)c1`, the gametocyte viability is 94.5 (inactive).

Take `COc1cc2c(NC3CCN(C(C)C)CC3)nc(C3CCCCC3)nc2cc1OCCCN1CCCC1`: the gametocyte viability was 77.7 (inactive).

Regarding `COc1cc2nc(N3CCCC3)nc(NCCCCCN3CCCC3)c2cc1OC`, the gametocyte viability was 92.2 (inactive).

Consider `Cc1cc(C)cc(C(=O)NOCCCCCC(=O)NO)c1`, for which the gametocyte viability is 92.1 (inactive).

As to `Cc1ccc(NC(=O)CCCCCC(=O)Nc2ccccc2N)cc1` [Pimelic Diphenylamide 106], the gametocyte viability is 86.8 (inactive).

On to `CC(C)C(=O)SCCCCCCC(=O)Nc1nc(-c2ccccc2)cs1`, for which the gametocyte viability was 82.8 (inactive).

`COc1cc(-c2cn(C)c(=O)c3cnccc23)c(OC)cc1CN(C)C`: the gametocyte viability is 86.9 (inactive).

Consider `C#CCC(CCCCCC)C(=O)O` (stereo not given) [2-hexyl-4-Pentynoic Acid], for which the gametocyte viability is 89.2 (inactive).

On to `COc1cc2c(NC3CCN(C4CCCCC4)CC3)nc(N3CCCN(C(C)C)CC3)nc2cc1OCCCN1CCCCC1`, for which the gametocyte viability was 75.5 (inactive).

As for `CN(C)Cc1c(C(=O)NCCOc2ccc(C(=O)NO)cc2)oc2ccccc12`, the gametocyte viability is 65.8 (inactive).

Turning to `Nc1ncn([C@H]2C[C@H](O)[C@@H](CO)O2)c(=O)n1` [Decitabine], the gametocyte viability was 90.6 (inactive).

Take `O=C(NN=Cc1c(O)ccc2ccccc12)c1ccncc1`: the gametocyte viability is 84.7 (inactive).

For `COc1ccc(S(=O)(=O)ON=C2C=C(C)C(=O)C(C)=C2)cc1`, the gametocyte viability was 87.3 (inactive).

Regarding `CCOC(=O)NCCCC(=O)NCCc1ccccc1`, the gametocyte viability is 89.7 (inactive).

Still in this assay, the particulars now being: concentration: 10 µM; exposure time: 72 h.
For the molecule `COc1ccc(CCc2nc3cc(-c4c(C)noc4C)ccc3n2C[C@H](C)N2CCOCC2)cc1Cl`, the gametocyte viability was 68.6 (inactive).

For `O=C(O)CNC(=O)C(=O)O` [N-Oxalylglycine], the gametocyte viability is 85.3 (inactive).

For `CN(C)CCCNC(=O)c1ccc(-c2cc(O)c3ncccc3c2)cc1`, the gametocyte viability was 49.8 (active).

For the molecule `CC[C@@H]1C(=O)N(C)c2cnc(Nc3ccc(C(=O)NC4CCN(C)CC4)cc3OC)nc2N1C1CCCC1`, the gametocyte viability was 16.6 (active).

With `O=C1C(=Cc2cccnc2)C(=O)c2ccccc21`, the gametocyte viability is 80.2 (inactive).

As for `Nc1c(S(=O)(=O)c2ccccc2)c2nc3ccccc3nc2n1-c1ccc(F)cc1`, the gametocyte viability was 56.6 (inactive).

Regarding `COc1cc(Br)c(Nc2nc(-c3c(C)nc4ncccn34)cs2)c(Br)c1`, the gametocyte viability is 93.6 (inactive).

Regarding `COc1cc2c(NC3CCN(C(C)C)CC3)nc(C3CCCCC3)nc2cc1OCCCN1CCCC1`, the gametocyte viability was 15.4 (active).

Turning to `COc1cc2nc(N3CCCC3)nc(NCCCCCN3CCCC3)c2cc1OC`, the gametocyte viability was 18.9 (active).

Consider `Cc1cc(C)cc(C(=O)NOCCCCCC(=O)NO)c1`, for which the gametocyte viability was 64.9 (inactive).

Regarding `Cc1ccc(NC(=O)CCCCCC(=O)Nc2ccccc2N)cc1` [Pimelic Diphenylamide 106], the gametocyte viability was 89 (inactive).

As for `CC(C)C(=O)SCCCCCCC(=O)Nc1nc(-c2ccccc2)cs1`, the gametocyte viability is 79.7 (inactive).

Turning to `COc1cc(-c2cn(C)c(=O)c3cnccc23)c(OC)cc1CN(C)C`, the gametocyte viability is 85.8 (inactive).

As to `C#CCC(CCCCCC)C(=O)O` (stereo not given) [2-hexyl-4-Pentynoic Acid], the gametocyte viability was 95.4 (inactive).

Consider `COc1cc2c(NC3CCN(C4CCCCC4)CC3)nc(N3CCCN(C(C)C)CC3)nc2cc1OCCCN1CCCCC1`, for which the gametocyte viability is 13.4 (active).

For the molecule `CN(C)Cc1c(C(=O)NCCOc2ccc(C(=O)NO)cc2)oc2ccccc12`, the gametocyte viability is 59 (inactive).

On to `Nc1ncn([C@H]2C[C@H](O)[C@@H](CO)O2)c(=O)n1` [Decitabine], for which the gametocyte viability was 90 (inactive).

For `O=C(NN=Cc1c(O)ccc2ccccc12)c1ccncc1`, the gametocyte viability was 65.4 (inactive).

As to `COc1ccc(S(=O)(=O)ON=C2C=C(C)C(=O)C(C)=C2)cc1`, the gametocyte viability was 43.2 (active).

Take `CCOC(=O)NCCCC(=O)NCCc1ccccc1`: the gametocyte viability is 94.3 (inactive).
